Assay [1] can be described thus: qHTS assay to identify small molecule antagonists of the estrogen related receptor (ERR) signaling pathway from Tox21 library - cell viability counter screen (AID 1224834). Note: nearly all actives have a fitted effect of over 30% in size. Note: potency is the fitted concentration of half-maximal effect. The gist of the method:
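ERR cells, 2,000/well; 6 h settle at 37 C/5% CO2; pin-tool compound transfer in DMSO; 17.5 h at 37 C; CellTiter-Fluor, 30 min; fluorescence intensity.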

For assay [2], the target named is Luciferin 4-monooxygenase (Photinus pyralis) (UniProt P08659). Kind of assay: qHTS assay to identify small molecule inhibitors of firefly luciferase (AID 1224835). Note: nearly all actives have a fitted effect of over 25% in size. Note: potency is the fitted concentration of half-maximal effect. The gist of the method: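 Quantitative HTS format; KM concentrations of both substrates. Purified P. pyralis FLuc activity quantified from luminescence images.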
Sequence of Luciferin 4-monooxygenase (Photinus pyralis) (P08659 whole entry, looked up): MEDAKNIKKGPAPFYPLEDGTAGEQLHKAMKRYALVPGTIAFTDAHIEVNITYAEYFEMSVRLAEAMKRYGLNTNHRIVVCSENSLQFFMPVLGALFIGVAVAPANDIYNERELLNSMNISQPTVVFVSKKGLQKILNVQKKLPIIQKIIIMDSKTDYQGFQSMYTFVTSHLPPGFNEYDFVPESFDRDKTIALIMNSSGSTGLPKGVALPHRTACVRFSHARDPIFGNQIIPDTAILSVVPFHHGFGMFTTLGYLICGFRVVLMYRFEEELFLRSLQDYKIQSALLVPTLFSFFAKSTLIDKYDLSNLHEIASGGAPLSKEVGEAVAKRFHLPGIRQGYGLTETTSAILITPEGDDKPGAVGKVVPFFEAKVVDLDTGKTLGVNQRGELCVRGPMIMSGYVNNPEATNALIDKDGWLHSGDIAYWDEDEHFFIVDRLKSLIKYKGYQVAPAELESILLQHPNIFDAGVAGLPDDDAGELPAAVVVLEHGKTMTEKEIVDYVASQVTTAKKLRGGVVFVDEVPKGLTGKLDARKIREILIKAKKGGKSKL
A short description of assay [3]: qHTS assay to identify small molecule agonists of the constitutive androstane receptor (CAR) signaling pathway - cell viability counter screen (AID 1224836). Note: nearly all actives have a fitted effect of over 45% in size. Note: potency is the fitted concentration of half-maximal effect. Put shortly: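 Fluorescence from CellTiter-Fluor indicates live cells after 23 h exposure. The human hepatoma line expresses hCAR and a CYP2B6-2.2kb reporter. Incubation medium contains 0.75 uM PK11195 (final).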

In assay [4] the target is Nuclear receptor subfamily 1 group I member 3 (Homo sapiens) (UniProt Q14994). The assay can be described thus: qHTS assay to identify small molecule antagonists of the constitutive androstane receptor (CAR) signaling pathway (AID 1224838).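 Note: HepG2 cells stably expressing hCAR with CYP2B6 luciferase reporter stimulated by CITCO; nearly all actives have a fitted effect of over 40% in size.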 Put shortly:
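Antagonist mode used CITCO at a final 50 nM to activate CAR in human hepatoma HepG2 cells carrying stable hCAR and a 2.2 kb CYP2B6 promoter-luciferase construct. Compounds were tested at 15 concentrations over 24 h, with luminescence as the end point.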

Assay [5] is described as follows: qHTS assay to identify small molecule antagonists of the estrogen related receptor signaling pathway with the pleiotropic PPARgamma coactivator (PGC) from Tox21 10K library - cell viability counter screen (AID 1224840; active = well fitted cell-killing curve with a large enough effect in the repeat runs, not every such curve was filed as active; note: nearly all actives have a fitted effect of over 40% in size; note: potency is the fitted concentration of half-maximal effect). Put shortly:
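Multiplexed viability counter screen in the PGC/ERR cell line: cells treated with DMSO-dissolved compounds for 17.5 hours at 37 C, then viability measured as CellTiter-Fluor fluorescence.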

A short description of assay [6]: qHTS assay to identify small molecule antagonists of the estrogen related receptor signaling pathway with the pleiotropic PPARgamma coactivator (PGC) from Tox21 10K library (AID 1224841; call rule not given here; note: actives are mostly falling curves and most rising ones were filed inactive; nearly all actives have a fitted effect of over 50% in size; note: potency is the fitted concentration of half-maximal effect). Put shortly: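 Steps: plate 2,000 PGC/ERR cells per well; incubate 6 h at 37 C with 5% CO2; transfer compounds from DMSO stocks by pin tool; incubate 18 h at 37 C; add One-Glo; measure luminescence 30 min later.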

The nature of assay [7]: qHTS assay to identify small molecule agonists of the estrogen related receptor signaling pathway with the pleiotropic PPARgamma coactivator (PGC) from Tox21 10K library (AID 1224842). Note: nearly all actives have a fitted effect of over 15% in size. Put shortly: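 PGC/ERR reporter cells (NTP line) were seeded 2,000 per well, rested 6 h at 37 C/5% CO2, then pin-dosed with compounds in DMSO for 18 h at 37 C; luciferase read by One-Glo luminescence after 30 min at room temperature.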

Assay [8] concerns the target Thyrotropin receptor (Homo sapiens) (UniProt P16473). Kind of assay: qHTS assay to identify small molecule agonists of the thyroid stimulating hormone receptor (TSHR) signaling pathway (AID 1224843; calls by dose curve; note: nearly all actives have a fitted effect of over 45% in size). Put shortly:
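Compounds are titrated over 15 concentrations, in triplicate, onto TSHR-HEK293 cells seeded at 800/well. Plates sit 30 min at room temperature before cAMP-d2 and anti-cAMP cryptate are added; signal is read after a further hour.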

The nature of assay [9]: qHTS assay to identify small molecule agonists of H2AX (AID 1224845; active = well fitted activation curve with a large enough effect in the signal ratio in the repeat runs, not every such curve was filed as active; the % refers to the signal ratio). The gist of the method:
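Wild-type CHO-K1 cells plated overnight, then exposed 3 hr at 37C to compounds at 15 concentrations (0.76% DMSO). Lysed, then HTRF anti-pH2AX(S139)-cryptate/anti-H2AX-d2 detection after 24 hr at room temperature; emissions 665 and 620 nm.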

The nature of assay [10]: qHTS assay to identify small molecule agonists of H2AX - cell viability counter screen (AID 1224847; calls by dose curve; note: nearly all actives have a fitted effect of over 30% in size; note: potency is the fitted concentration of half-maximal effect). Put shortly: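 Viability of CHO-K1 (wild type) cells after 3 hr compound exposure was measured by CellTiter-Glo luminescence.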
A short description of assay [11]: qHTS assay to identify small molecule antagonists of the estrogen related receptor (ERR) signaling pathway from Tox21 library (AID 1224848). Note: nearly all actives have a fitted effect of over 50% in size. Note: potency is the fitted concentration of half-maximal effect. The gist of the method: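 First, 2,000 ERR cells per well were plated and held 6 h at 37 C/5% CO2. Next, compounds in DMSO were pinned in and left 18 h at 37 C. Finally, ONE-Glo was added and luminescence read after 30 min at room temperature.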

A short description of assay [12]: qHTS assay to identify small molecule agonists of the estrogen related receptor (ERR) signaling pathway from Tox21 library (AID 1224849; calls by dose curve; note: nearly all actives have a fitted effect of over 15% in size). The settings on record: ERR reporter cell line, ONE-Glo luciferase, 18 h; at 92.4 µM (top of the series) unless noted. Put shortly: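 Cells carrying the ERR reporter were plated and allowed to settle for 6 h, exposed to library compounds for 18 h at 37 C, then lysed with ONE-Glo and luminescence measured.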

Assay [13] in a line: qHTS RealTime-Glo MT Cell Viability Assay in HEK293 cells - 32 hour (AID 1224868). Note: nearly all actives have a fitted effect of over 50% in size. Note: potency is the fitted concentration of half-maximal effect. The gist of the method: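 Luminescence generated by NanoLuc from substrate produced by living HEK293 cells served as the viability signal. Each value reflects the reading at its stated time point during continuous 40 h compound exposure at 37 C.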
Assay [14] is described as follows: A CellTox Green Cytotoxicity Assay to monitor cytotoxicity in HEK293 cells - 0 hour (AID 1224869). Note: nearly all actives have a fitted effect of over 50% in size. Put shortly: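 Cells (HEK293, 600/well) and dye reagent are dispensed together. After 5 h at 37 C, 23 nL compound is pinned in. Plates stay at 37 C for 40 h with fluorescence read at 0h, 8h, 16h, 24h, 32h and 40h.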
The nature of assay [15]: qHTS RealTime-Glo MT Cell Viability Assay in HepG2 cells - 40 hour (AID 1224870). Note: nearly all actives have a fitted effect of over 50% in size. Note: potency is the fitted concentration of half-maximal effect. Put shortly:
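HepG2 cells mixed with RealTime-Glo MT reagents (NanoLuc plus cell-permeant prosubstrate) were seeded at 600 cells/well, incubated 5 h at 37 C/5% CO2, then pinned with compounds in DMSO; nonlytic luminescence tracked viability during 40 h treatment.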

Assay [16] in a line: qHTS assay to identify small molecule agonists of the hypoxia (HIF-1) signaling pathway - cell viability counter screen (AID 1224844; calls by dose curve; note: nearly all actives have a fitted effect of over 50% in size; note: potency is the fitted concentration of half-maximal effect). The gist of the method:
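Cytotoxicity was measured in parallel with the HRE-driven beta-lactamase readout: after 17 hrs of compound exposure at 37C, HRE-bla ME-180 cells received CellTiter-Glo and luminescence was recorded 30 min later.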

In assay [17] the target is Nuclear receptor subfamily 1 group I member 3 (Homo sapiens) (UniProt Q14994). The assay can be described thus: qHTS assay to identify small molecule agonists of the constitutive androstane receptor (CAR) signaling pathway (AID 1224839). Note: nearly all actives have a fitted effect of over 15% in size. Note: potency is the fitted concentration of half-maximal effect. The gist of the method: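 Stable hCAR/CYP2B6-2.2kb HepG2 line in DMEM with 10% FBS; compounds (15 concentrations) and 0.75 uM PK11195 final, 24 h at 37 C/5% CO2, then ONE-Glo luminescence after 30 min.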
Sequence of Nuclear receptor subfamily 1 group I member 3 (Homo sapiens) (Q14994 whole entry, looked up): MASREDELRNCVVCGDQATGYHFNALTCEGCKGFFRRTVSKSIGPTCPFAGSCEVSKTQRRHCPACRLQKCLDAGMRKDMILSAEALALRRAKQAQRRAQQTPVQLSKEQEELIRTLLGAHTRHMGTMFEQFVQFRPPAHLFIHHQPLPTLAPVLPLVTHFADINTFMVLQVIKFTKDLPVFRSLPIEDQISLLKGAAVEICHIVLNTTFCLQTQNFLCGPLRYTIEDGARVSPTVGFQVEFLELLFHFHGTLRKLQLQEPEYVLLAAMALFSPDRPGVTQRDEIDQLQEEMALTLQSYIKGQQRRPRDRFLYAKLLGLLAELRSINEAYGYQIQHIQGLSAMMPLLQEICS

A short description of assay [18]: qHTS RealTime-Glo MT Cell Viability Assay in HepG2 cells - 24 hour (AID 1224867). Note: nearly all actives have a fitted effect of over 50% in size. Note: potency is the fitted concentration of half-maximal effect. Put shortly:
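Tox21 10K library screened in qHTS format on HepG2 cells carrying RealTime-Glo reagents. Compounds were added after a 5 h preincubation, and the luminescent signal from continuous culture was measured repeatedly during 40 h treatment.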

The nature of assay [19]: qHTS assay to identify small molecule antagonists of the constitutive androstane receptor (CAR) signaling pathway - cell viability counter screen (AID 1224837). Note: nearly all actives have a fitted effect of over 45% in size. Note: potency is the fitted concentration of half-maximal effect. The gist of the method:
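Viability was measured with CellTiter-Fluor in a HepG2 line carrying stably transfected hCAR and a CYP2B6-2.2kb construct. Cells were exposed for 23 hr at 37 C to 15 compound concentrations with 50 nM CITCO as agonist.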

Assay [20] can be described thus: qHTS assay to identify small molecule agonists of the hypoxia (HIF-1) signaling pathway (AID 1224846; active = well fitted activation curve with a large enough effect in the signal ratio in the repeat runs, not every such curve was filed as active; the % refers to the signal ratio). The gist of the method: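 Compounds from the Tox21 10K library, dissolved in DMSO, are tested for induction of a hypoxia response element–controlled beta-lactamase reporter in ME-180 cells. Exposure lasts 17 hrs at 37C after a 5 hr settling period, followed by CCF4-AM FRET substrate.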

Here are results for eight compounds from PubChem BioAssay (Tox21).

Unmarked numbers belong to inactive results. Inconclusive results are not listed. Activity calls are given as the source filed them. Unless noted, calls come from the whole dose curve; as a rule, active = well fitted curve in the direction sought with a large enough effect in the repeat runs; inconclusive = weak or mixed curves; inactive = no such curve, though single readings can be large; an effect the other way counts as inactive or inconclusive.
% is set by controls: 0 for no effect and ±100 for the full control effect.

Sequence of Thyrotropin receptor (Homo sapiens) (P16473 whole entry, looked up): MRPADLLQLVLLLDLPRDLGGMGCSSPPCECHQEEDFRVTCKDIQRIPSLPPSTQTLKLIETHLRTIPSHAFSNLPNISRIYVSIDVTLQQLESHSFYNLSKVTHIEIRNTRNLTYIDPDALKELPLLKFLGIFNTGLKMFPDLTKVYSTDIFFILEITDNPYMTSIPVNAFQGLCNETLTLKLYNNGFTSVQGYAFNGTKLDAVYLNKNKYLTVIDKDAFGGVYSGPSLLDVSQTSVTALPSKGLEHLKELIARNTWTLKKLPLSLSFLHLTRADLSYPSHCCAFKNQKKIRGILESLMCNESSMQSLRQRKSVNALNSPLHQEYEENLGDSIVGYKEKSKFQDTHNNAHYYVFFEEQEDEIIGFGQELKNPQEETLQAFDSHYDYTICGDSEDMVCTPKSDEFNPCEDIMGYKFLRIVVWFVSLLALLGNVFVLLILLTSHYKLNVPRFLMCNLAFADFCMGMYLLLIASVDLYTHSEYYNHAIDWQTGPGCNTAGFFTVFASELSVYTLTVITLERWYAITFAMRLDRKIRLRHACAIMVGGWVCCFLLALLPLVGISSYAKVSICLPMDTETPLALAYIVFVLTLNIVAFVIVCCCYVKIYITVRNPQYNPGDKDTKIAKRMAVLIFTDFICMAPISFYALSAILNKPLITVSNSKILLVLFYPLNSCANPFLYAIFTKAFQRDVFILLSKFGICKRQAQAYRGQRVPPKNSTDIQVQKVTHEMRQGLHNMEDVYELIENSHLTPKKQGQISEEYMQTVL

Turning to `CC(C)=CCC/C(C)=C/CC/C(C)=C/C(=O)OCC(=O)[C@@]1(O)CC[C@H]2[C@@H]3CCC4=CC(=O)C=C[C@]4(C)[C@H]3[C@@H](O)C[C@@]21C`, the Potency in assay [1] is 29.8 µM (active); in [6], 16.8 µM (active); in assay [11], 6.68 µM (active); in assay [13], 4.77 µM (active). Further, the Potency entry in [2], in [3], in assay [4], in assay [5], in [7] and in [8] was “inactive” throughout. The Potency result in [9], in assay [10], in assay [14] and in assay [15] was “inactive” in each case. In addition, the activity change, positive = activation in [12] was -50.7% [at 42.5 µM].
For the compound `CN1C(=O)N(c2ccccc2Br)Cc2cnc(Nc3ccc4c(c3)OCC(CO)O4)nc21` (configuration not stated), the Potency in assay [1] is 27.3 µM (active); in [2], 20 µM (active); in assay [3], 30.6 µM (active); in [5], 21.7 µM (active); in [10], 31.8 µM (active); in [11], 8.63 µM (active). Besides, in assay [13], the Potency was 6.16 µM (active). Further, the Potency result in assay [7], in assay [16], in assay [9] and in assay [14] was “inactive” throughout. In [12], the activity change, positive = activation was -69.6%.
As to `Brc1cc2ccccc2c2ccccc12`, the Potency entry in assay [1], in assay [2], in assay [7], in [18], in assay [14] and in [15] was “inactive” each time. The Potency in assay [17] was 17.4 µM (active); in [6], 61.6 µM (active); in assay [16], 44 µM (active). Moreover, in assay [12], the activity change, positive = activation was -24%.
On to `CC(=O)NC1(c2cccc(F)c2)CCN(CC[C@@]2(c3ccc(Cl)c(Cl)c3)CN(c3ccccc3)C(=O)CO2)CC1`, for which the Potency was 54.6 µM (active) in assay [1]; 54.6 µM (active) in assay [19]; 43.4 µM (active) in assay [5]; 39 µM (active) in assay [16]; 43.8 µM (active) in [18]; 17.4 µM (active) in assay [13]. In addition, the Potency in assay [15] is 43.8 µM (active). In addition, the Potency entry in assay [2], in assay [17], in assay [8] and in assay [14] was “inactive” throughout. In addition, the compound was called inactive in [20].
`c1ccc2sc(SN(C3CCCCC3)C3CCCCC3)nc2c1`: the Potency entry in [1], in [2], in assay [3], in assay [4], in [5] and in [9] was “inactive” each time. Further, the Potency entry in assay [10], in [18], in [13], in assay [14] and in [15] was “inactive” in each case. Further, in assay [20], the compound was called inactive.
Regarding `O=C(OCC(O)CO)c1ccccc1Nc1ccnc2cc(Cl)ccc12` (configuration not stated), the Potency in assay [1] is 29.8 µM (active); in assay [11] it was 26.6 µM (active); in assay [13], 8.49 µM (active). Moreover, the Potency entry in assay [3], in [19], in assay [4], in [17], in [5] and in assay [6] was “inactive” each time. Also, the Potency entry in assay [7], in [16], in assay [18] and in assay [14] was “inactive” each time. In [12], the activity change, positive = activation was -40.1% [at 42.5 µM].
For `Cc1cc(O)c(C)c(C)c1O`, the Potency entry in assay [1], in assay [2], in assay [3], in assay [17], in [5] and in [7] was “inactive” in each case. For the same compound, the Potency result in assay [16], in [10], in assay [11], in [18], in [14] and in assay [15] was “inactive” in each case. Besides, the result in [20] was inactive. The activity change, positive = activation in [12] is 2.57% [at 42.5 µM].
With `CCC1NC(=O)c2cc(S(N)(=O)=O)c(Cl)cc2N1` (configuration not stated), the Potency entry in assay [1], in [2], in assay [3], in assay [4], in [5] and in [8] was “inactive” in each case. Further, the Potency result in assay [16], in [9], in assay [18], in [13], in assay [14] and in [15] was “inactive” each time. For the same compound, in assay [20], the call was inactive.
